ChEMBL document CHEMBL3433997, “St. Jude Leishmania screening dataset” (2016)

Legend:
Format in all cases: functional
[1] = molecular target: Solute carrier family 2, facilitated glucose transporter member 1 (Homo sapiens) (UniProt P11166); test: ST_JUDE_LEISH: Cytotoxicity at 2uM final concentration against transgenic Leishmania Mexicana promastigotes LmGLUT1 that are glucose transport deficient and complemented with the human glucose transporter GLUT1. Activity is measured by DNA content using SYBR green in vitro
Solute carrier family 2, facilitated glucose transporter member 1 (Homo sapiens), sequence (P11166 whole entry): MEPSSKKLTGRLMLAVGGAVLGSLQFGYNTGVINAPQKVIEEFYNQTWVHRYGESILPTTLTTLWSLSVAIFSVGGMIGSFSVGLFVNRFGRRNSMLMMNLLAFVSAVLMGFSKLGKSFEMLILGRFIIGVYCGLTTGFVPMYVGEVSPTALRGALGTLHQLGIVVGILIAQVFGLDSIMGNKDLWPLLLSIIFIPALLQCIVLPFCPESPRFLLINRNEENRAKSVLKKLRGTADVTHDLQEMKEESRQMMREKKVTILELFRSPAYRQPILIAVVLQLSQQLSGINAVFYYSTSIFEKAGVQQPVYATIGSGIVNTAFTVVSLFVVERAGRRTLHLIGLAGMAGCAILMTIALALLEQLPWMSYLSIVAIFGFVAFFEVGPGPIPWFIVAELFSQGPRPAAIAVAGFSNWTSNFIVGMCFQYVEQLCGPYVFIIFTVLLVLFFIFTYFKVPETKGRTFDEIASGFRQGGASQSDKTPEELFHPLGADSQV

[2] = molecular target: Hexose transporter 1 (Plasmodium falciparum) (UniProt O97467); test: ST_JUDE_LEISH: Cytotoxicity at 2uM final concentration against transgenic Leishmania Mexicana promastigotes LmPfHT that are glucose transport deficient and complemented with the Plasmodium falciparum hexose transporter. Activity is measured by DNA content using SYBR green in vitro
[3] = molecular target: Glucose transporter (Leishmania mexicana) (UniProt O61059); test: ST_JUDE_LEISH: Cytotoxicity at 2uM final concentration against transgenic Leishmania Mexicana promastigotes LmGT2 that are glucose transport deficient and complemented with the L. Mexicana glucose transporter 2. Activity is measured by DNA content using SYBR green in vitro

SMILES | inhibition [1] | inhibition [2] | inhibition [3]
O=C(Nc1ccc2oc(-c3ccc(Br)cc3)nc2c1)c1ccc([N+](=O)[O-])o1 | 10.3% | 6.94% | 6.73%
COc1cc(F)c2ncc(Cl)c(CCN3CCC(NCc4ccc5c(c4)OCCO5)CC3)c2c1 | 41.6% | 54.6% | 68.8%
CC1C(c2cccc(Cl)c2)OCC(C)(C)N1C(=O)CCN1CCCCC1 (centres undefined) | -1.47% | -0.69% | -1.56%
CN(C)CCOc1ccc(-c2cc(-c3ccc(Cl)c(O)c3)c(-c3ccnc(N)n3)o2)cc1 | 2.11% | 2.73% | 3.05%
FC(F)(F)c1ccc2[nH]ccc(=NN=Cc3cccc(Cl)c3)c2c1 | 1.05% | -0.16% | -3.89%
O=C(CCn1c2ccccc2c2ccccc21)NN=Cc1ccco1 | 7.25% | 5.11% | 4.19%
N#Cc1ccc(NC(=O)c2ccc(Cc3ccc4c(c3)CCN(C3CCC3)CC4)cn2)cc1 | 9.64% | 10.6% | 10.4%
O=C1C[C@@H]([S+]([O-])Cc2nccs2)N1CCOCCCCCCc1ccc(Cl)cc1 (some centres undefined) | 9.09% | 8.24% | 9.2%
CNC(=O)C(NC(=O)c1ccccc1C(=O)OC)c1ccccc1 (centres undefined) | 1.77% | 0.32% | -2.13%
Cc1nc2nc(N)nc(N)c2c(C)c1Cc1ccc(C(F)(F)F)cc1 | 32.9% | 38.8% | 28.9%
C=C(C)C1CC=C(CN2CCC(N3CCc4cc(NC(=O)c5cc(C)on5)ccc43)C2)CC1 (centres undefined) | 2.54% | 4.39% | 4%
CC(C)C(=O)NC(c1ccc(Cl)cc1)c1ccc2cccnc2c1O (centres undefined) | 3.14% | 5.18% | 2.63%
Cc1cnc(C(=O)Nc2cccc(-c3ccc(-c4nc5cc(C(F)(F)F)ccc5[nH]4)s3)c2)cn1 | 8.07% | 5.21% | 6.71%
